# Laboratory results published in the supplement of paper PMC6411743.
# ± gives the standard deviation of the averaged measurements. The full data set covers some 5,400 targets. This sample favours those with the largest changes.
# Compound: Nc1nc2c(ncn2[C@@H]2O[C@H](COP(=O)(O)OP(=O)(O)OP(=O)(O)O)[C@@H](O)[C@H]2O)c(=O)[nH]1 [guanosine triphosphate]
# Assay: NP40-soluble protein abundance relative to vehicle (solubility fold change) (ratio); higher = more soluble protein in presence of GTP
# Details: concentration: 4mM
# In short: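 Each value is a fold change relative to the detergent-processed vehicle, calculated per replicate from vsn-normalised intensities. Jurkat crude lysate received eight concentrations (0.1 to 10 mM) for 10 min at room temperature and 3 min at 37 °C, then was solubilised in 0.8% NP40 with benzonase (60 min, 4 °C). The ultracentrifuged supernatant was TMT-labelled and run by LC-MS/MS in three independent experiments.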
# UniProt Q13573, sequence (Q13573 whole entry): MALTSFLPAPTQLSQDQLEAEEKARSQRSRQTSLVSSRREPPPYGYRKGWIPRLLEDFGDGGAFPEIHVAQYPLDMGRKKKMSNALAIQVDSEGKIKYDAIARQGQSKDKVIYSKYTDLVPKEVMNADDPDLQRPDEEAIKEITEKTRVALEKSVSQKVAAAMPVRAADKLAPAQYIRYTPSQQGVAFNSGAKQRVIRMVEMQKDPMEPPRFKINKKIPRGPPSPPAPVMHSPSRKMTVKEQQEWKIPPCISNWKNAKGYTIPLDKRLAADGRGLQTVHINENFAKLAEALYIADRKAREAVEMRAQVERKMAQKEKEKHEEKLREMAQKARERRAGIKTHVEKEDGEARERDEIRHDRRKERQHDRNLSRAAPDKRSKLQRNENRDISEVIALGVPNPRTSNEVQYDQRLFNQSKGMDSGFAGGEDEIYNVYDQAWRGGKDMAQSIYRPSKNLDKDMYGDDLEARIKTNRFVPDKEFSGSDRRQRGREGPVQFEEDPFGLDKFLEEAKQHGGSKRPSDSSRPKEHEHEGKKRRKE
# UniProt Q10567, sequence (Q10567 whole entry): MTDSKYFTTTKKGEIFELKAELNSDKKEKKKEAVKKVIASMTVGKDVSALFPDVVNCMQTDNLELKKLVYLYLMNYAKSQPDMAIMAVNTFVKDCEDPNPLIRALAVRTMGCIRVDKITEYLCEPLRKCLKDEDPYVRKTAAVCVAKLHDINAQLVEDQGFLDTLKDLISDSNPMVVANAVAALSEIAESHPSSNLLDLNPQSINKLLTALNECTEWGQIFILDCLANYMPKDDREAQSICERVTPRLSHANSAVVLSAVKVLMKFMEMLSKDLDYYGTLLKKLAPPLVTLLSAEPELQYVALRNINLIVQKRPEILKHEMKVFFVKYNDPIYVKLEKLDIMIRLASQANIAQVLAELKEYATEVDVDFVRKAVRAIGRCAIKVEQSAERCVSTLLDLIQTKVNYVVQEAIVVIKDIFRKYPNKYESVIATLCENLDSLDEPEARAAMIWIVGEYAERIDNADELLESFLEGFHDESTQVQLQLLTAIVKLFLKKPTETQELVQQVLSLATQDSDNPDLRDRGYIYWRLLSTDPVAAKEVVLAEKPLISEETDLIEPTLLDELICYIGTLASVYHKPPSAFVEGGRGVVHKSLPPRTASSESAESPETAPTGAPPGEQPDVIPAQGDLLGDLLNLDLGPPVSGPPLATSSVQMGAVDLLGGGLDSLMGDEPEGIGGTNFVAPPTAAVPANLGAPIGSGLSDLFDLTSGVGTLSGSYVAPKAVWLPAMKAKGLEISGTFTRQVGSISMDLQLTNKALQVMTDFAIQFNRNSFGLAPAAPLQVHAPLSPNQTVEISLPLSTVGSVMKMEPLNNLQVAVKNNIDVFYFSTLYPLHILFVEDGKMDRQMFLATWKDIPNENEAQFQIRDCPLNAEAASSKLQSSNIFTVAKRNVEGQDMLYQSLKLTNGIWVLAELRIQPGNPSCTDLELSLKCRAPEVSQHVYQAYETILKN
# UniProt Q12872, sequence (Q12872 whole entry): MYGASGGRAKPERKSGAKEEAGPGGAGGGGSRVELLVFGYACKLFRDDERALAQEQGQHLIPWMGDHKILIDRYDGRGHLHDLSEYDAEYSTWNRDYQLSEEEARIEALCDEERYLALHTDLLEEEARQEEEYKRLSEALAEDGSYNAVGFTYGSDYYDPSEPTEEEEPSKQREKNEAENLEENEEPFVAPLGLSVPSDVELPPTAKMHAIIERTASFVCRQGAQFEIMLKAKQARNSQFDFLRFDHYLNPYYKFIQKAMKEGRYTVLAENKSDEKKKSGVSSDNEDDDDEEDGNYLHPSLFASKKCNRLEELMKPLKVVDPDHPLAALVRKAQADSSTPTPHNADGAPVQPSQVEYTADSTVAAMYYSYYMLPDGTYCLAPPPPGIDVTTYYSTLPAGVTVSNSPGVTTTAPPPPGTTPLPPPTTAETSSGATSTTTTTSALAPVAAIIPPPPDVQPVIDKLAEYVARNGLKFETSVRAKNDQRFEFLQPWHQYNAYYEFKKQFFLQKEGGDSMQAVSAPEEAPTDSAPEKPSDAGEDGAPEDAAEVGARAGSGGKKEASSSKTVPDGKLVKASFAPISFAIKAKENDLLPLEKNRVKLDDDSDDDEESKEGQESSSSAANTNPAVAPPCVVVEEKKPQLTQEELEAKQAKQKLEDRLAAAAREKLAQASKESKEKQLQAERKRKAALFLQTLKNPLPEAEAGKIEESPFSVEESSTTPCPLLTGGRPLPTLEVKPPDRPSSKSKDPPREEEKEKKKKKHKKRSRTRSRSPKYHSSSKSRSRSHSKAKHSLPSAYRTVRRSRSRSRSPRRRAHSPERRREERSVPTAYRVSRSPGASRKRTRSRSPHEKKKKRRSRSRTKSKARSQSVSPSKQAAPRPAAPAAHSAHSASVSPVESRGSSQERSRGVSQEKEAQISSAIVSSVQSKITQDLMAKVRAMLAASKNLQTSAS
# UniProt Q14444, sequence (Q14444 whole entry): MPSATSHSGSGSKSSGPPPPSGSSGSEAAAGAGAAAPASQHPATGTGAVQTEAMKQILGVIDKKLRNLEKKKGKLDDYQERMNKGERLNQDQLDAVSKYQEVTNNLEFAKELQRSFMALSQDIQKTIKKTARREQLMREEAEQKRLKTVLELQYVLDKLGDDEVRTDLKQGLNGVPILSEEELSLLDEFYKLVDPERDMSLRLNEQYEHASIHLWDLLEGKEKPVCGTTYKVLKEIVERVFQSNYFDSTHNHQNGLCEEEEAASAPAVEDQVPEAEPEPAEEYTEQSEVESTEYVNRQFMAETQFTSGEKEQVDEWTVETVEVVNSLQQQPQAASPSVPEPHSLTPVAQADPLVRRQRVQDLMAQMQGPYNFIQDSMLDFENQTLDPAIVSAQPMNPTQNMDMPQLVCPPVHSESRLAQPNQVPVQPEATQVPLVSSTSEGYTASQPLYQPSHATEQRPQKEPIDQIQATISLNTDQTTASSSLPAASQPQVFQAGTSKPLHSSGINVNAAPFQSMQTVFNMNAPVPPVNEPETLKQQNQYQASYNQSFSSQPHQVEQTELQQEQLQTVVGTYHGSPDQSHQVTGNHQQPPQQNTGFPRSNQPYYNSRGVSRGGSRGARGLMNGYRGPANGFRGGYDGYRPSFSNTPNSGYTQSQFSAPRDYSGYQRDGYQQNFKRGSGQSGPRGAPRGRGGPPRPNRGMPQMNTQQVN
# UniProt Q8TC12, sequence (Q8TC12 whole entry): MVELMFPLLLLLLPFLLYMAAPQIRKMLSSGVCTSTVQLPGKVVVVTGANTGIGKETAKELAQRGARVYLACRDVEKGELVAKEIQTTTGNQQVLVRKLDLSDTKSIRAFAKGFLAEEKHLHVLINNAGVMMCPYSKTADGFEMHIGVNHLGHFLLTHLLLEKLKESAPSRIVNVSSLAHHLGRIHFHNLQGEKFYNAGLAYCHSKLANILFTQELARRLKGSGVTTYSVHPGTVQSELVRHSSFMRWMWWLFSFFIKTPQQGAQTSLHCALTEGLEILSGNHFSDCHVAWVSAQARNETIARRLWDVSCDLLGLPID
# UniProt Q5K651, sequence (Q5K651 whole entry, one chain of several): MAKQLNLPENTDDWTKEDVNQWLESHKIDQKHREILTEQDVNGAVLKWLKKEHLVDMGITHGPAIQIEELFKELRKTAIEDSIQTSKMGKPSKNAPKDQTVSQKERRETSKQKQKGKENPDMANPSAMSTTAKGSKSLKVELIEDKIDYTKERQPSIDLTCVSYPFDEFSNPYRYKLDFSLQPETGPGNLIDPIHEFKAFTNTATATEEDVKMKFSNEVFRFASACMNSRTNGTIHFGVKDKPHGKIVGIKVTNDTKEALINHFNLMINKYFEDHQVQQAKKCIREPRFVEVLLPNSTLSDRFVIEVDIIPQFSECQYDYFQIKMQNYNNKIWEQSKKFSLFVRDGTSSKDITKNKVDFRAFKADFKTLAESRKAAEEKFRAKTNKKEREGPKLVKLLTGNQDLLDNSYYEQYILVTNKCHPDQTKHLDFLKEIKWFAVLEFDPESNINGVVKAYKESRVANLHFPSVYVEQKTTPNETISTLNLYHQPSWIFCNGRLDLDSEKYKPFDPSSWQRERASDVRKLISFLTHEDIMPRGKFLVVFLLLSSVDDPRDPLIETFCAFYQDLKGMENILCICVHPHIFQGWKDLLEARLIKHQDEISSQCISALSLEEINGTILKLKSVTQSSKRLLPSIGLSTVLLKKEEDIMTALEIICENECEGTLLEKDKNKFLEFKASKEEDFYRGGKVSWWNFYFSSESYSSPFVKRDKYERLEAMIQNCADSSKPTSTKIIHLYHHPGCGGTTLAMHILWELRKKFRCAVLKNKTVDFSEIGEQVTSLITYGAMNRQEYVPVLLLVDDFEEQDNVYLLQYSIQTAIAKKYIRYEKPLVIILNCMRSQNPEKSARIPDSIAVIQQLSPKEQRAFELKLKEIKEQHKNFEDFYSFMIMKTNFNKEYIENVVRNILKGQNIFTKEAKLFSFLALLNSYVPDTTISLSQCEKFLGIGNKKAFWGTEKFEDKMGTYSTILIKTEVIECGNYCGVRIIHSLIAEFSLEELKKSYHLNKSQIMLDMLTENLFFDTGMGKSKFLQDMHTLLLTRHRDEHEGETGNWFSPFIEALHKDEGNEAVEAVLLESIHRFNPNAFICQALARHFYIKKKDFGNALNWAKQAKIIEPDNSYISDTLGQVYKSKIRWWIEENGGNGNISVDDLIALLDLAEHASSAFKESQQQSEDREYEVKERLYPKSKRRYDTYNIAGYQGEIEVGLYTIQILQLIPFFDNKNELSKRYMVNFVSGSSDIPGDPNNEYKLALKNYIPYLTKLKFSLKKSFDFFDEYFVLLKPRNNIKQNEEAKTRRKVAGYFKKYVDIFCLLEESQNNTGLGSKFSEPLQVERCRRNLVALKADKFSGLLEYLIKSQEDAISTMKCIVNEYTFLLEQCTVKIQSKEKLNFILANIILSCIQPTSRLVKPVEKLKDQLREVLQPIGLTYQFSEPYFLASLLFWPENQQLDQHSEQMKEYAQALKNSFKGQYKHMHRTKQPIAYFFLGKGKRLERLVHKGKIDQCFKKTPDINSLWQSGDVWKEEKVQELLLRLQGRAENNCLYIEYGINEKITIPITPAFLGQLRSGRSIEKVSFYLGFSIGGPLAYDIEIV
row,Target,NP40-soluble protein abundance
1,UniProt P55072,1.03 ± 0.11
2,YRDC (UniProt Q86U90),0.946 ± 0.041
3,UniProt Q86U86|Q86U86-8|Q86U86-2|Q86U86-4|Q86U86-5|Q86U86-7|Q86U86-9,1.53 ± 0.12
4,UniProt Q5K651|C9JKF1,0.968 ± 0.083
5,UniProt Q7Z3B4|Q7Z3B4-3,1.06 ± 0.062
6,UniProt Q16630|Q16630-2,2.49 ± 0.41
7,AARS2 (UniProt Q5JTZ9),0.98 ± 0.06
8,UniProt Q10567|Q10567-2|Q10567-3,0.954 ± 0.04
9,UniProt Q12872|Q12872-2,1.42 ± 0.016
10,PSMD2 (UniProt Q13200),1.06 ± 0.17
11,UniProt Q86Y37|Q86Y37-4,0.907 ± 0.091
12,UniProt Q16864|Q16864-2,0.999 ± 0.061
13,LEMD2 (UniProt Q8NC56),1.34 ± 0.088
14,UniProt Q13428|Q13428-3|Q13428-4|Q13428-7,1.11 ± 0.16
15,DHX9 (UniProt Q08211),1.32 ± 0.28
16,THOC7 (UniProt Q6I9Y2),2.31 ± 0.58
17,DDX1 (UniProt Q92499),0.997 ± 0.059
18,EDC4 (UniProt Q6P2E9),1.01 ± 0.039
19,P86790|P86791 (UniProt P86791+P86790),1.01 ± 0.068
20,RAB8A (UniProt P61006),0.812 ± 0.064

row,Target,NP40-soluble protein abundance
1,MBLAC2 (UniProt Q68D91),1.01 ± 0.11
2,SNW1 (UniProt Q13573),0.942 ± 0.063
3,UniProt Q13427|E9PG73,1.09 ± 0.13
4,UniProt Q63HQ0,1.02 ± 0.16
5,MLKL (UniProt Q8NB16),0.873 ± 0.047
6,UniProt P62277,0.802 ± 0.25
7,EXOSC7 (UniProt Q15024),1.26 ± 0.13
8,CCDC25 (UniProt Q86WR0),0.855 ± 0.1
9,UniProt P60228,1.32 ± 0.27
10,UniProt Q86W42|Q86W42-2,2.27 ± 0.61
11,UniProt Q6UXH1|Q6UXH1-4|Q6UXH1-5|Q6UXH1-6,0.935 ± 0.096
12,UniProt Q14103-3|D6RF44|Q14103-4,0.903 ± 0.1
13,MTM1 (UniProt Q13496),0.933 ± 0.093
14,UniProt Q7KZN9|Q7KZN9-2,0.939 ± 0.052
15,KPNB1 (UniProt Q14974),1.01 ± 0.041
16,RDH11 (UniProt Q8TC12),0.867 ± 0.048
17,TWF2 (UniProt Q6IBS0),1.03 ± 0.08
18,PDCD6IP (UniProt Q8WUM4),0.873 ± 0.084
19,UniProt Q14444|Q14444-2,1.02 ± 0.088
